Source: PubChem
Rows were chosen to be rich in hits. Some 2.1% of all compounds tested hit in one or more screens of this group.
FUS suppressor: rescues growth of FUS-expressing yeast. S. cerevisiae FUS-expressing, growth rescue, OD600, 24 h. Potency, µM (doses to about 76.6 µM), most hits filed as activators. 0.24% of 390,000 active. AID 1347120; note: nearly all actives have a fitted effect of over 55% in size
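Absorbance at 600 nm, taken 24hr after compound addition, measured rescue of FUS-yeast growth at 30C. Induction used 2% galactose with seeding at OD 0.005. Controls: CP55940 from 92uM final, DMSO only.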
TDP-43 yeast inh: inhibitors of TDP-43 toxicity in yeast | TDP-43 expressing yeast growth rescue, BacTiter-Glo, 24 h | Potency, µM (doses to about 46.1 µM), actives largely listed as activators | 1.8% of 410,000 active | AID 652104; note: nearly all actives have a fitted effect of over 50% in size
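Growth rescue of TDP-43-toxic yeast measured as ATP luminescence (BacTiter-Glo). Cells grown to mid-log in raffinose, induced in galactose at OD600=0.02, exposed to compound 24 hr at 30 deg C.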
aSyn yeast inh: inhibitors of alpha-synuclein toxicity in yeast. Yeast expressing alpha-synuclein, growth rescue, BacTiter-Glo, 24 h. Potency, µM (top dose mostly 46.1 µM), actives largely listed as activators. 0.14% of 370,000 active. AID 652106; note: nearly all actives have a fitted effect of over 65% in size
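Galactose-induced alpha-syn yeast (OD600=0.02, raffinose-pregrown) + pinned cpd, 24 hr, 30 deg C; growth by BacTiter-Glo luminescence. Growth restoration scores as activation.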
Abeta rescue: compounds reversing amyloid beta toxicity in yeast | 0.063% of 410,000 active | Potency, µM (titrated, usually from 46.1 µM), usual class: activators | yeast expressing A-beta42, growth rescue, OD600, 48 h; response scale: 0% DMSO, 100% iron-clioquinol control | AID 1347071; note: nearly all actives have a fitted effect of over 55% in size
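Growth rescue measured by 600 nm absorbance after 48 h yeast culture at 30 C with compound. Values normalized between DMSO and an equimolar ferric chloride plus clioquinol control.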
A number is an active result. Calls come from the whole dose curve; as a rule, active = well fitted curve in the direction sought with a large enough effect; inconclusive = small, poorly fitted or top-dose-only effect, or another doubt; inactive = no such curve, though single readings can be large; an effect the other way counts as inactive or inconclusive.

O=C(COc1ccc(-c2nnco2)cc1)NC1CCCc2ccccc21 (configuration not stated) was read as FUS suppressor inactive, TDP-43 yeast inh 20µM, aSyn yeast inh inactive and Abeta rescue inactive.
For c1ccc(C(Cc2nc(-c3ccncc3)no2)c2ccccc2)cc1 the results were FUS suppressor inactive, TDP-43 yeast inh 35µM, aSyn yeast inh inactive and Abeta rescue inactive.
For O=C(O)CCCCCCCCc1cn(CCc2c[nH]c3ccccc23)nn1 the results were FUS suppressor inactive, TDP-43 yeast inh 13µM, aSyn yeast inh inactive and Abeta rescue inactive.
OC(c1ccccc1)c1nc(-c2ccc3c(c2)OCO3)cs1 (configuration not stated) was read as FUS suppressor inactive, TDP-43 yeast inh 20µM, aSyn yeast inh 11µM and Abeta rescue inactive.
Screening CCCCc1ccc(NC(=O)c2ccc(=O)n(Cc3cccc(C)c3)c2)cc1 returned FUS suppressor inactive, TDP-43 yeast inh inactive, aSyn yeast inh inactive and Abeta rescue inactive.
`CCCCCCCCN1C(=O)[C@@H](CC(=O)N2CCN(C(=O)C3CC3)CC2)C[C@@]2(C(=O)OC)C1=C[C@H](COCc1ccccc1)O[C@@H]2C` gave FUS suppressor 28.2µM.
O=C1C(SCCO)=C(SCCO)C(=O)c2ccccc21 was read as FUS suppressor inactive, TDP-43 yeast inh 22µM, aSyn yeast inh inactive and Abeta rescue inactive.
Cc1ccc(NC(=O)C2CCCN2S(=O)(=O)c2cccnc2)cc1C (configuration not stated) was read as FUS suppressor inactive.
Screening CCN(CC)S(=O)(=O)c1ccc(C(=O)OCn2nnc3ccccc3c2=O)cc1 returned FUS suppressor inactive, TDP-43 yeast inh inactive, aSyn yeast inh 3.2µM and Abeta rescue inactive.
O=C(/C=C\c1ccccc1OC(=O)c1ccccc1F)c1cc2ccccc2o1 was read as FUS suppressor inactive, TDP-43 yeast inh 12.6µM, aSyn yeast inh inactive and Abeta rescue inactive.
For O=C(Nc1ccc2ccccc2c1)c1ccc(Br)o1 the results were FUS suppressor inactive, TDP-43 yeast inh 20µM, aSyn yeast inh inactive and Abeta rescue inactive.
O=C(N/N=C/c1sc(N2CCOCC2)nc1-c1ccccc1)c1ccccc1Cl was read as FUS suppressor inactive, TDP-43 yeast inh inactive, aSyn yeast inh inactive and Abeta rescue inactive.
Screening Clc1cccc(Cc2c(-c3cccc(Cl)c3)nc3c4ccccc4ccn23)c1 returned FUS suppressor inactive, TDP-43 yeast inh inactive, aSyn yeast inh inactive and Abeta rescue inactive.
`CN(Cc1ccccc1)C(=S)NC(=O)c1cccs1` gave FUS suppressor inactive, TDP-43 yeast inh inconclusive, aSyn yeast inh inactive and Abeta rescue 13µM.
O=C(C[n+]1ccc2ccccc2c1)c1ccc(O)c(O)c1 was read as aSyn yeast inh inactive.
For O=C(COC(=O)c1cnccn1)Nc1ccccc1-c1ccccc1 the results were TDP-43 yeast inh inactive, aSyn yeast inh inactive and Abeta rescue inactive.
Cc1ccc(Nc2ncnc(Cl)c2N)cc1 was read as FUS suppressor inactive, TDP-43 yeast inh 35µM, aSyn yeast inh inactive and Abeta rescue inactive.
Screening CCCOc1ccccc1C(=O)N1CCC(c2nc3ccccc3s2)CC1 returned FUS suppressor inactive, TDP-43 yeast inh inconclusive and Abeta rescue inactive.
COc1ccc(-c2sc3ccc(N4CCOCC4)cc3c2C#CC2(O)CCCCC2)cc1 was read as FUS suppressor inactive, TDP-43 yeast inh inactive, aSyn yeast inh inactive and Abeta rescue inactive.
For COC(=O)C1CCN(C(=O)c2cc(-c3ccc(Cl)s3)nc3ccccc23)CC1 the results were FUS suppressor inconclusive, TDP-43 yeast inh 35.5µM, aSyn yeast inh inconclusive and Abeta rescue inactive.
O=C1c2ccccc2NC(c2ccc(-c3ccc(Br)cc3)o2)N1O (configuration not stated) was read as FUS suppressor inconclusive, TDP-43 yeast inh inactive, aSyn yeast inh 22.4µM and Abeta rescue inactive.
`CC1C(=O)N(Cc2cn(Cc3ccco3)nn2)CCS(=O)(=O)N1Cc1ccc(-c2ccc(Cl)cc2)cc1` (configuration not stated) gave FUS suppressor inconclusive, TDP-43 yeast inh 35µM, aSyn yeast inh inactive and Abeta rescue inactive.
For O=C(/C=C/c1cccc(Cl)c1)Nn1c(-c2cccs2)nc2ccccc2c1=O the results were FUS suppressor inactive, TDP-43 yeast inh 10µM, aSyn yeast inh inactive and Abeta rescue inactive.
CCCCNC(=S)N1CCC(Cc2ccccc2)CC1 was read as FUS suppressor inactive, TDP-43 yeast inh inactive, aSyn yeast inh inactive and Abeta rescue 18µM.
O=S(=O)(c1ccc(Br)cc1)N1CCN(c2nc(-c3cccs3)nc3ccccc23)CC1 was read as aSyn yeast inh inactive.
CCCCNC(=O)NS(=O)(=O)c1ccc(NC(=O)CSc2nnc(-c3cccs3)n2-c2ccc(OC)cc2)cc1 was read as FUS suppressor inactive.
`O=C(O)CN1C(=O)/C(=C\C(Br)=C\c2ccccc2)SC1=S` gave FUS suppressor inactive, TDP-43 yeast inh 13µM, aSyn yeast inh inactive and Abeta rescue inactive.
Screening COc1ccc(C(=O)/C(=C\c2ccco2)N2C=CC=CC2=C(C#N)C#N)cc1 returned FUS suppressor inactive, TDP-43 yeast inh inconclusive, aSyn yeast inh inactive and Abeta rescue inactive.
`COc1ccc(NC(=O)CCc2nc3cccnc3n2Cc2cccs2)c(OC)c1` gave FUS suppressor inactive, TDP-43 yeast inh inactive and Abeta rescue inactive.
COc1ccc(C=C2CS(=O)(=O)CC(=Cc3ccc(OC)cc3)C2=O)cc1 was read as FUS suppressor inactive, TDP-43 yeast inh inconclusive, aSyn yeast inh 13µM and Abeta rescue inactive.
For CCc1ccc2nc(N3CCN(C(=O)c4ccccc4)CC3)sc2c1 the results were FUS suppressor inactive, TDP-43 yeast inh 11µM and Abeta rescue inactive.
`C=CCNC(=O)CN(C(=O)c1csc2ccc(Cl)cc12)c1cccc(Br)c1` gave FUS suppressor inactive.
